According to ChEMBL document CHEMBL4513216, “Probing the Open Global Health Chemical Diversity Library for Multistage-Active Starting Points for Next-Generation Antimalarials” (ACS Infect Dis, 2020):
The campaign covered roughly 69,000 compounds. About 8,600 (12%) showed an effect of 50% or more. The entries come from a sample that favours strong results as a whole.

Tested on: Plasmodium berghei
Assay: Screen against P. berghei liver stage (PbLuc), transformed with Luciferase, at 10uM
Format: functional, HepG2
Settings: tested at 10 uM

Structure (SMILES) | INHIBITION [%]
CC(=O)Nc1nc(C2CCN(CC(N)=O)CC2)cs1 | 63.7
Cc1cc(C)n(CC2CCCN2CCC(=O)Nc2cc(C)on2)n1 (configuration not stated) | 11.4
CNc1cc(N2CCCC2CNCc2cccnc2)ncn1 (configuration not stated) | -3.19
CO[C@H]1CN(Cc2ccc(F)c(F)c2)C[C@@]12CCCO2 | 35.2
COC(=O)C1C=CCN1C(=O)c1cc(COc2ccccc2)[nH]n1 (configuration not stated) | 9.41
c1cncc(-c2nc(C3CC3)ncc2-c2ccnc(N3CCCC3)n2)c1 | 51.5
CCn1c(C2CCCNC2)nn(Cc2ccc(C(=O)NC)o2)c1=O (configuration not stated) | 38.5
CC(C)C(=O)N1CCCC1C(=O)Nc1cc(C(F)(F)F)ccc1F (configuration not stated) | 20.6
CSCc1noc(CNC(=O)[C@H]2CNC[C@@H](C(=O)N3CCCC3)C2)n1 | 38.5
CN(C)C(=O)[C@H]1C[C@H]2CN(S(=O)(=O)c3ccccc3)C[C@@H]1O2 | 33.4
CC1CN(C)c2ccccc2CN1C(=O)NCc1ccon1 (configuration not stated) | 4.6
N[C@H]1CN(S(=O)(=O)c2ccccc2)C[C@@H]1C1CC1 | 58.3
Fc1cccc(-c2nccnc2C2CCCNC2)c1 (configuration not stated) | 8.72
CC(C)N(CCNC(=O)c1ccc(S(=O)(=O)NC2CC2)cc1)C(C)C | 19.2
COc1nn(C)c2c1CCCN(C(=O)c1cnccn1)C2 | 18.6
O=C(NC1CCCC1)c1cc2c(s1)CCN2C(=O)c1ccccc1 | 55.9
O=C(CC(F)(F)F)Nc1cc(F)ccc1OCC1CCCO1 (configuration not stated) | -6.14
CCc1ocnc1C(=O)N1CCCC1c1noc(C(C)C)n1 (configuration not stated) | 11.7
CC(C)(C)c1nc(CN(Cc2ccccc2Cl)C2CCCC2)no1 | 9.35
COc1ccc(-n2cccn2)c(CN2CCC3(CCNCC3)C2)c1 | 53
CCN(CC)CC(=O)NCCc1csc(N2CCCC2)n1 | 9.48
O=C(COCCOc1ccccc1)NC1CCN(C(=O)C2CC2)CC1 | 29.9

Structure (SMILES) | INHIBITION [%]
c1cncc(-c2noc(CCNc3ncnc4c3CCNCC4)n2)c1 | 19.4
CC(C)Cc1noc(C2CCCCN2C(=O)CCc2cnn(C)c2)n1 (configuration not stated) | 32.2
CC(CNS(N)(=O)=O)c1ccc(F)c(F)c1 (configuration not stated) | 31.1
COCC1Cn2nnc(-c3cnn(C)c3)c2CN1Cc1ccco1 (configuration not stated) | 11.8
COc1cccc(CN2CCC3(CC2)CCN(C(=O)[C@@H]2CCCO2)C3)c1 | -47.9
CC(C)CN1CCC(NC(=O)c2ccc(F)cc2Cl)CC1 | -23.4
Cn1nc(C2CN(C(=O)c3ccncc3)C2)c2nccnc21 | 22
Cc1ccsc1C(=O)NC1CCN(c2cnn(C)c2)C1=O (configuration not stated) | 65.5
Cc1cnc(CN(Cc2ccccc2)CC(O)c2cccs2)cn1 (configuration not stated) | -34.7
c1cnc(N2C[C@H]3CCN(c4cccnc4)C[C@H]3C2)nc1 | -0.113
CCc1nc2ccccc2c(=O)n1CC1(O)CCN(C(=O)COC)CC1 | 7.52
CCc1cc(=O)[nH]c(-c2ccc(NCCC(C)O)nc2)n1 (configuration not stated) | 36.9
Cc1ncc(CN(C)c2nc3c(cnn3C(C)(C)C)c(=O)[nH]2)s1 | 30.8
CC(C)(C)NC(=O)CN1CCCN(Cc2ccc(C#N)cc2)CC1 | -7.77
Cc1nn2c(N3CCCC(C#N)C3)cc(-c3ccccc3)nc2c1C (configuration not stated) | 19.5
CC(C)S(=O)(=O)N1CCC(c2cc3n(n2)[C@@H](C(F)(F)F)C[C@@H](C)N3)C1 (some centres not stated) | 27.3
Cc1ccc(S(=O)(=O)N2C[C@H]3C[C@H](NC(=O)c4cscn4)[C@H]3C2)cc1 | 25.6
O=C(Cn1ccnc1)N1C[C@@H]2CC[C@H](Oc3ccccc3F)[C@@H]2C1 | -6.92
CC(C)S(=O)(=O)N1CCC(c2[nH]ncc2S(C)(=O)=O)C1 (configuration not stated) | 37.6
O=C1[C@@H]2CCN(Cc3ccncc3)C[C@@H]2OCCN1c1ccccc1 | 55.2
c1cnn(CC2CN(Cc3csc(C4CCCCC4)n3)CCO2)c1 (configuration not stated) | 64.8
Cc1cccc(C(C)CNC(=O)N2CCC3(C2)OCCO3)c1 (configuration not stated) | 52.6

Structure (SMILES) | INHIBITION [%]
CC(=O)c1ccc(C(=O)N2CCC(c3cc(O)nc(C)n3)CC2)s1 | 8.24
O=C(COc1ccc(F)cc1)N1CCCSCC1CN1CCOCC1 (configuration not stated) | 25.3
CC(NCc1cn(CCC(N)=O)c2ccccc12)c1nncn1C (configuration not stated) | 32.7
O=C(O)CN1CCC(F)(F)C2(CCN(c3ccccn3)C2)C1 (configuration not stated) | -4.02
Cc1nn(C)c(C)c1CN(C)S(=O)(=O)c1c(C)n[nH]c1C | 53.5
CCn1cc(C2CCN(Cc3ccnc(N(C)C)c3)CC2)cn1 | 66.7
CCn1cc(CN2CCC(c3[nH]ncc3S(C)(=O)=O)C2)cn1 (configuration not stated) | 41.2
Cc1nnc([C@H]2C[C@H]3OCC[C@H]3N(S(=O)(=O)N(C)C)C2)o1 | 54.1
Cc1cnn(CC2CCN(c3cc(C(C)C)nc4ccnn34)CC2)c1 | 21.2
CCc1nc(N2CCC3(CC2)[C@H](O)C[C@@H]3O)ncc1C | -50.8
CN(C)C(=O)NCc1cc2n(n1)CCN(CC1[C@H]3CNC[C@@H]13)C2 (some centres not stated) | 43.5
CN(CC(=O)NC(Cc1ccsc1)c1cccnc1)Cc1ccccn1 (configuration not stated) | 26.1
CN(C)C(CNC(=O)NCCOc1ccccc1)c1ccco1 (configuration not stated) | -90.7
CCN(CC)C(=O)CSc1nc2cc(C)nc-2c(O)n1CC | 42.4
CN(Cc1cn2c(n1)CN(Cc1nccs1)CC2)Cc1ccco1 | 43.9
Fc1ccc(CN2CCCC(c3cc4ncccc4[nH]3)C2)cc1 (configuration not stated) | 85.65
COC(=O)c1cccc(S(=O)(=O)NC(=O)COC2CCCCC2)c1 | 38.8
O=S(=O)(C/C=C/c1ccccc1)Cc1nc(C2CC2)no1 | 45
CCc1noc(C(C)N2CCN(c3ccc(C#N)cn3)CC2)n1 (configuration not stated) | -25.3
Cc1nn(C)c2c(NCc3cccnc3)nc(C(C)C)nc12 | -34
Cc1cc(CN2CCN(C(=O)NC(C)c3ccc(C)o3)CC2)on1 (configuration not stated) | 13.75
CSc1ccc(NC(=O)NCC2CCCO2)cc1F (configuration not stated) | -81.9

Structure (SMILES) | INHIBITION [%]
C=C(C)COc1ccccc1CNCCc1c[nH]cn1 | 21.7
O=C(Cc1csc(-c2ccoc2)n1)NCCCN1CCCCC1 | -55.1
Cc1ccccc1CC1(CO)CCCN(c2ncncc2C(C)C)C1 (configuration not stated) | 68.4
COc1c(Br)c(CC2CC(CO)=NO2)c(Br)c2c1OCO2 (configuration not stated) | 42.4
Cc1ccc(CN2CCC(c3cnccn3)CC2)s1 | 18.9535
Cc1nc(C)c(CN2CCOC(CNc3cccnn3)C2)s1 (configuration not stated) | 41.5
CCCc1noc(C(C)N2CC(n3cccn3)C2)n1 (configuration not stated) | 8.77
CCCN1C(=O)c2ccccc2C1OC (configuration not stated) | 28.7
O=C1CCC2(CCC(NC(=O)NCc3ccccc3)CC2)N1 (configuration not stated) | -46.7
CC(C)COC(C)C(=O)NCCNC(=O)C(C)C (configuration not stated) | 36.8
O=C(NC[C@H]1OC[C@@H](NC2CCCC2)[C@@H]1O)C1CCCC1 | 30.5
Cc1ccc(C(=O)N(C)CC(=O)NCC(F)(F)F)cn1 | 42
Nc1nccnc1C1CN(C(=O)c2ccc3c(c2)OCO3)CCO1 (configuration not stated) | 11.1
CN(C)S(=O)(=O)N1CCC(C(O)c2ccc(Cl)cc2)CC1 (configuration not stated) | -9.8
Cn1c(=O)c2cc(C(=O)NCc3ccccn3)ccc2n(C)c1=O | 26.3
CC(C)c1nnc2n1CCN(Cc1csc(CC(=O)N(C)C)n1)C2 | 52
Cc1ncncc1C(=O)N1CCCC1c1c(C)nn(C)c1Cl (configuration not stated) | 1.78
O=C1CCCN1Cc1nnc2n1CCN(Cc1ccccn1)CC2 | -30.7
Cc1nnc(NC(=O)NC(C)Cn2cccn2)s1 (configuration not stated) | -21.9
CN(CC1COc2ccccc2O1)C(=O)c1ccc(-c2cn[nH]c2)nc1 (configuration not stated) | 2.18
CS(=O)(=O)N1CCC[C@]2(C[C@@H](Oc3ncccc3F)CO2)C1 | 26.2
Cc1cnn(C2CN(CC(=O)NCCc3cccs3)C2)c1 | 45.7

Structure (SMILES) | INHIBITION [%]
CCn1cc2c(n1)CN(Cc1cnn(C)c1)CC2COCC1CC1 (configuration not stated) | 63.7
O=C(COC[C@H]1CC[C@H]2[C@H](CCN2c2ncccn2)O1)N1CCCC1 | 1.81
Cc1cc(C)cc(CN2CCN(Cc3cccc(CCN)c3)CC2=O)c1 | 67.7
O=C1NCC2(CCCN(Cc3ccncc3)C2)Oc2ccccc21 (configuration not stated) | 36.4
Cc1cnc(N2CCC3(CC2)CC(N(C)Cc2ccncc2)C3)nc1 | 49.1
CN1CCN(C2CCN(CC(O)c3ccccc3)CC2)C1=O (configuration not stated) | 16.715
c1cnn([C@@H]2CN(Cc3nccs3)[C@@H]3CCCO[C@@H]32)c1 | 63.5
O=C(CCCN1CCCCC1)N1CCN(C(=O)c2nc[nH]n2)CC1 | -15.5
COCc1noc(CN2C[C@H](C3CC3)[C@@H](N(C)C)C2)n1 | 17.1
CC(=O)NCc1cccc(-n2ccnc2-c2cccc(C(=O)O)c2)c1 | 62.1
COCCN1C[C@H]2CCN(c3ncccn3)CC[C@H]2S1(=O)=O | 82.9
Cc1cc(C(=O)N2CCC3(CC2)c2nc[nH]c2CCN3CC(C)C)no1 | 20.4
Cc1cccc(CN2CCCCC2c2n[nH]cc2-c2cc(C)no2)c1 (configuration not stated) | 31.3
Cn1cc(CN2CCn3cc(CNC(=O)CC4CC4)nc3C2)cn1 | 33.4
COc1ccc(Cn2cc(C(=O)N(C)Cc3cnccn3)nn2)cc1 | 21.5
Cc1nc(-c2cccc(N3CCC(NC4CCOCC4)CC3)c2)cs1 | 37.7
CC(CN1CCOC1=O)NC(=O)c1cccc(Cl)c1Cl (configuration not stated) | -28.9
CC(C)(C)OC(=O)N[C@@H]1C[C@@H](O)CN(C(=O)c2ccc(F)cc2)C[C@H]1O | 6.26
CC1COCCN1Cc1nc(-c2ccc(F)cc2)no1 (configuration not stated) | -0.113
